Bioassay records deposited in PubChem by National Center for Advancing Translational Sciences (NCATS).
CtBP-E1A blk = inhibitors of CtBP/E1A interaction. activity change, % (no concentration beside the values). AlphaScreen GST-E1A/His-CtBP binding, 1536-well; hits give low values. 340,000 compounds, 0.49% hits; in the data active means activity change below about -65%; inconclusive means mostly about -30% to -63%
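In 5 uL wells, 23 nL compound meets equimolar GST-E1A and His-CtBP (5X stock 125 nM each) for 2 h, 37 °C. Beads (5X, 50 ug/mL) then 1 h, 37 °C, dark.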
KDM4E inh = blocks human JMJD2E demethylase activity | 230,000 compounds, 1.6% hits | JMJD2E catalytic domain, FDH-coupled NADH fluorescence (FDH is formaldehyde dehydrogenase) | B2RXH2 | Potency, µM (series often up to 57.1 µM), hits mostly inhibitors; active means well fitted inhibition curve with a large enough effect, not every such curve was filed as active; inconclusive means small, poorly fitted or top-dose-only effect, or another doubt; inactive means no such curve, though single readings can be large or run the other way; further: nearly all actives have a fitted effect of over 50% in size
L3MBTL1 inh-1 = inhibitors of human L3MBTL1. 230,000 compounds, 0.66% hits. AID 485360. Potency, µM (top dose mostly 57.1 µM), actives largely listed as inhibitors. Q9Y468. AlphaScreen L3MBTL1–H3K9me1 peptide binding; further: nearly all actives have a fitted effect of over 60% in size
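L3MBTL1 50 nM + b-AHA-H3(1-15)K9me1 75 nM, 30 min RT; compound added, 30 min RT; streptavidin donor/Ni-chelate acceptor beads 10 ug/mL each final, 30 min RT dark; AlphaScreen read.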
Six1-Eya2 blk = inhibitors of human Six1/Eya2 interaction. Q15475+O00167. AlphaScreen GST-Six1/His-Eya2 binding, biochemical; hits give low values. activity change, % (test concentration not listed). 360,000 compounds, 0.56% hits; in the data active means activity change below about -65%; inconclusive means mostly about -30% to -63%
Target sequence (O00167 whole entry, looked up): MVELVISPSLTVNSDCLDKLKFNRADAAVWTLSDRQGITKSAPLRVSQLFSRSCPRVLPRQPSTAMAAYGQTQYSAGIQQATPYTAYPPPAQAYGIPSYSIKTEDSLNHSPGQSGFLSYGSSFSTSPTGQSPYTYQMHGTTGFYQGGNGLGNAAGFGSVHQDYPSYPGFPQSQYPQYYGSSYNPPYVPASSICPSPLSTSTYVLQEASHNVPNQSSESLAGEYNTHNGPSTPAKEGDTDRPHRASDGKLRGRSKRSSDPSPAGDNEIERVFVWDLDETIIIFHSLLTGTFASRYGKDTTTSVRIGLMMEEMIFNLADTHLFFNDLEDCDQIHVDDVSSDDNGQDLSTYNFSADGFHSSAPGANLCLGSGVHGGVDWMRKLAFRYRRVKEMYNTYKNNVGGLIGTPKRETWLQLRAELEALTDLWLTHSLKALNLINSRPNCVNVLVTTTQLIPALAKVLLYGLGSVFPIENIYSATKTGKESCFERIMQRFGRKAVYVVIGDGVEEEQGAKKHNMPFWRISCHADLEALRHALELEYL
Target sequence (Q15475 whole entry, looked up): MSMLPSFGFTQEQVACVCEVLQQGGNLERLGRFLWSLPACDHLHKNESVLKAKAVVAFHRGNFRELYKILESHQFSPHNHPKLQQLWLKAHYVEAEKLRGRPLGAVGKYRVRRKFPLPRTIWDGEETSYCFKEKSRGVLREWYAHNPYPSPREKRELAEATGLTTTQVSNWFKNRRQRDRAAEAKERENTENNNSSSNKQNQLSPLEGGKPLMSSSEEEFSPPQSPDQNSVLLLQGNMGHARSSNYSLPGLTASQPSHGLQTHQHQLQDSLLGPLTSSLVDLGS
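GST-Six1 + His-Eya2 (5X stock: 250/500 nM); Tris pH 8.0, 300 mM NaCl, 0.05% BSA, 0.02% Tween 20; GSH donor/Ni acceptor beads; 1 h 37 °C dark; AlphaScreen readout.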
L3MBTL1 inh-2 = validation of human L3MBTL1 methyl-lysine binding inhibitors. L3MBTL1 methyl-lysine binding inhibition, biochemical qHTS. Potency, µM, most hits filed as inhibitors. 500 compounds, 91% hits. shares compounds with L3MBTL1 inh-1; further: nearly all actives have a fitted effect of over 70% in size
L3MBTL1 ctr = interferes with AlphaScreen signal in L3MBTL1 counterscreen | AlphaScreen counterscreen, signal inhibition | shares compounds with L3MBTL1 inh-1 | 500 tested, under 10 active | Potency, µM (highest dose often 57.1 µM), hits mostly inhibitors
A number is an active result; – = inactive; ? = inconclusive; · = no result shown; [ ] = remark or other dose. Many of the other results were omitted from the sample, so hits are more common in it than they were. Unless noted, the call rests on the fitted dose curve; in most records, active means well fitted curve in the direction sought with a large enough effect; inconclusive means small, poorly fitted or top-dose-only effect, or another doubt; inactive means no such curve, though single readings can be large; an effect the other way counts as inactive or inconclusive.

SMILES	CtBP-E1A blk	KDM4E inh	L3MBTL1 inh-1	Six1-Eya2 blk	L3MBTL1 inh-2	L3MBTL1 ctr
COc1ccccc1OCC(=O)Nc1ccc(C(=O)Nc2ccccc2C(=O)O)cc1	–	·	·	?	·	·
O=S(=O)(O)c1cccnc1SCc1ccccc1	–	·	·	–	·	·
CCN(CC)S(=O)(=O)c1ccc(N2CCOCC2)c(NC(=O)c2c3c(nc4ccccc24)CCC3)c1	–	–	28µM	–	8.4	–
CCOC(=O)CN1C(=O)S/C(=C\c2ccc(-c3ccc(C(=O)O)c(Cl)c3)o2)C1=O	–	·	28.2µM	–	13.4	–
COc1cc(F)ccc1S(=O)(=O)N1CCN(Cc2ccccc2)CC1	–	·	–[2.29 µM]	–	·	·
Cc1o[nH]c(=O)c1CC[C@H](N)C(=O)O	·	–	·	·	·	·
N=C1/C(=C\c2ccc(-c3cccc(Cl)c3)o2)C(=O)N=C2SC=C(c3ccccc3)N12	–	–	35µM	–	27	?
Cn1c(=O)c(/C=C/c2ccc(F)cc2)nc2ccccc21	–	?	–	–	·	·
CCNC(=O)C1CCCN(C(=O)c2ccc(-c3ccccc3)cc2)CC1 (stereo not drawn)	–	·	·	–	·	·
CC1CCN(Cc2c(O)ccc3c2O/C(=C\c2ccco2)C3=O)CC1	–	?	10µM	–	27	–
CC(C)(C)C(=O)Nc1cccc(OC(F)(F)C(F)Cl)c1 (stereo not drawn)	–	–	–	–	·	·
CC(=O)Oc1cc(C(=O)OCC(=O)N2CCc3ccccc3C2)cc(OC(C)=O)c1OC(C)=O	–	·	8.91µM	–	2.99	–
CCCN(CC(=O)Nc1ccc(Cl)cc1Cl)C(=O)c1ccc(=O)[nH]c1	–	·	·	–	·	·
O=C(O)c1ccc(-c2ccc(/C=C3\NC(=O)N(Cc4ccc(Cl)cc4)C3=O)o2)cc1Cl	–	?	5.62µM	?	0.752	–
CC(C)CNC(=O)COC(=O)c1c2c(nc3ccccc13)/C(=C\c1cccs1)CC2	–	·	·	–	·	·
Cc1ccc(NC(=O)CN2C(=O)N/C(=C/c3cccn3-c3ccc(C(=O)O)cc3)C2=O)cc1	–	?	2.2µM	-74	0.47	?
Fc1cccc(Cl)c1C1Nc2cccc3cccc(c23)N1	·	·	·	–	·	·
Cc1ccc(N=C2NC(=O)/C(=C\c3ccco3)S2)cc1	–	–	20µM	–	27	–
Cc1cc(C)n(-c2nnc3c4ccccc4n(C)c3n2)n1	–	–	28µM	–	?	?
Nc1ccc(Nc2ccccc2)c(S(=O)(=O)O)c1	–	?	15.8µM	–	2.67	?
O=C(Nc1ccc2nc(-c3ccco3)c(-c3ccco3)nc2c1)NC1CC1	?	?	4µM	-68	2.4	–
Oc1ccc(/C=N/N(c2ccccc2)c2ccccc2)cc1O	–	·	·	–	·	·
CCOc1ccc(CCN2C(=S)N([C@@H](CC(C)C)CN3CCCC3CN3C(=S)NC[C@@H]3Cc3ccc(O)cc3)C[C@@H]2Cc2ccc(O)cc2)cc1 (stereo partly drawn)	–	·	·	–	·	·
O=C(O)CCCCCn1c(SCC(=O)c2ccc(O)c(O)c2)nc2ccsc2c1=O	?	10µM	31.6µM	?	2.99	–
CCCCc1n(CC(=O)c2ccc(Cl)cc2)c2ccccc2[n+]1C	–	–	–	–	·	·
SMILES	CtBP-E1A blk	KDM4E inh	L3MBTL1 inh-1	Six1-Eya2 blk	L3MBTL1 inh-2	L3MBTL1 ctr
COC(=O)C(C(=O)OC)C1c2ccccc2C=C(C)N1C(=O)OC (stereo not drawn)	·	–[11.4 µM]	·	·	·	·
CCOC(=O)c1[nH]c2c(c1C)C(=O)CC(c1ccco1)C2 (stereo not drawn)	–	–	31.6µM	–	21.2	–
CSCCOC(=O)c1[nH]c2c(c1C)C(=O)CC(c1ccco1)C2 (stereo not drawn)	–	–	35.5µM	–	18.9	–
COC(=O)\C(C(C)=O)=C(/C=C/C=C/N(C)C)N(C)C	–	–	14.1µM	–	6.7	–
Cc1ccc(Nc2ccc(N)cc2S(=O)(=O)O)cc1	·	?	?	–	·	·
Cc1cccc(C)c1NC(=O)CSc1nnc(-c2ccco2)c(-c2ccco2)n1	–	?	2.8µM	-67	2.7	–
Cc1ccc(-c2csc3ncn(CC#N)c(=O)c23)cc1C	–	·	22µM	–	21	–
CC1CC(C)(C)CC2(C1)NC(=O)N(CC(=O)N(C)Cc1nc3ccccc3c(=O)[nH]1)C2=O (stereo not drawn)	–	·	–	–	·	·
Cc1ccc(C2=Nc3cccnc3C(c3ccccc3)=NN2)cc1	–	–	·	–	·	·
CCNc1nc(NCC)n2c(SCC(=O)Nc3ccc(F)cc3)nnc2n1	–	·	28µM	–	?	–
CCc1ccccc1NC(=O)CSc1ccsc1[N+](=O)[O-]	–	–	28µM	–	24	–
O=C(Nc1nc(-c2ccccn2)cs1)C1COc2ccccc2O1 (stereo not drawn)	?	–	11µM	-91	12	–
COc1ccc(OC(C)C(=O)Nc2ccc([N+](=O)[O-])cc2)cc1 (stereo not drawn)	–	–	–	–	·	·
COc1ccc(CNC(=O)c2cnc(C)cn2)cc1	–	–	22µM	–	17	–
CCN(CC(=O)Nc1ccc(NC(C)=O)cc1)C(=O)c1cccc(-n2cccc2)c1	–	·	28µM	–	21	–
CN(CCC#N)C(=O)COC(=O)c1c2c(nc3ccccc13)/C(=C/c1ccco1)CC2	–	25.1µM	10µM	?	2.12	?
COC(=O)C1=C(C(=O)OC)[C@@H]2Nc3ccccc3[C@@]23C[C@@H](C(=O)OC)N(S(=O)(=O)c2ccc(C)cc2)C3=N1	·	–[11.4 µM]	·	·	·	·
Cc1ccc2[nH]c3c(c2c1)CN(C(=O)CN1CCN(C(=O)c2ccco2)CC1)CC3	·	–	–	·	·	·
CC(C)[C@H](NC(=O)c1ccccc1Cl)C(=O)Nc1nc(-c2ccccn2)cs1	-83.3	?	35.5µM	-79.8	23.8	–
O=C(NC(c1ccc(-c2ccccc2)cc1)c1cnccn1)C1CCN(CCCOc2ccccc2)CC1 (stereo not drawn)	–	·	·	–	·	·
O=C(O)c1cccc(-c2ccc(/C=c3/sc4nc5ccccc5n4c3=O)o2)c1	·	–	3.55µM	–	2.67	–
CCCCN(C(=O)c1cccc(-n2cccc2)c1)c1c(N)n(Cc2ccccc2)c(=O)[nH]c1=O	·	·	20µM	·	4.23	–
O=C(N/N=C/c1ccccc1[N+](=O)[O-])c1ccc2c(c1)OCCO2	–	–	·	–	·	·
CC(C)(C)C1=CC(=O)C(=O)C(C(C)(C)C)=C1	·	–	–	–	·	·
COc1ccc(Nc2ccc(S(=O)(=O)N3CCCCC3)cc2[N+](=O)[O-])cc1OC	?	–	?	?	·	·
SMILES	CtBP-E1A blk	KDM4E inh	L3MBTL1 inh-1	Six1-Eya2 blk	L3MBTL1 inh-2	L3MBTL1 ctr
COC(=O)[C@@]1(Cc2ccccc2)[C@H]2c3cc(C(=O)N4CCCC4)[nH]c3C[C@H]2CN1C(=O)c1ccccc1	·	–	·	·	·	·
O=[N+]([O-])c1ccccc1-c1ccc(/C=N/n2cnnc2)o1	–	–	–	–	·	·
O=C(O)c1cccc(-n2cccc2/C=C2/NC(=O)N(Cc3ccccc3F)C2=O)c1	–	–	32µM	–	6	–
O=C(CSc1ccsc1[N+](=O)[O-])Nc1cccc(F)c1	–	–	28µM	–	7.5	–
Cc1ccc(C)c(NC(=O)CN(C)C(=O)c2cccc(-n3cccc3)c2)c1	–	·	8.9µM	–	2.7	?
COCCOC(=O)c1[nH]c2c(c1C)C(=O)CC(c1ccco1)C2 (stereo not drawn)	–	–	31.6µM	–	15	–
